PubChem BioAssay AID1851 (National Center for Advancing Translational Sciences (NCATS), 2009)
Out of some 16,000 compounds screened, about 2,600 (16%) were called active. Not shown: some 20% with an inconclusive outcome. Calls follow the shape of the dose curve; as a rule, active = well fitted curve in the direction sought with a large enough effect; inconclusive = small, poorly fitted or top-dose-only effect, or effect the other way; inactive = no such curve, though single readings can be large or run the other way. Only a sample is shown.

These compounds were tested against Cytochrome P450 2D6 (Homo sapiens) (UniProt P10635) (assay: Cytochrome panel assay with activity outcomes). Conditions: recombinant CYP, pro-luciferin dealkylation, luminescence, p450-cyp2d6; series mostly up to 57.1 µM; activity, negative = inhibition: at the top concentration.
Chain of Cytochrome P450 2D6 (Homo sapiens) (P10635 whole entry, looked up): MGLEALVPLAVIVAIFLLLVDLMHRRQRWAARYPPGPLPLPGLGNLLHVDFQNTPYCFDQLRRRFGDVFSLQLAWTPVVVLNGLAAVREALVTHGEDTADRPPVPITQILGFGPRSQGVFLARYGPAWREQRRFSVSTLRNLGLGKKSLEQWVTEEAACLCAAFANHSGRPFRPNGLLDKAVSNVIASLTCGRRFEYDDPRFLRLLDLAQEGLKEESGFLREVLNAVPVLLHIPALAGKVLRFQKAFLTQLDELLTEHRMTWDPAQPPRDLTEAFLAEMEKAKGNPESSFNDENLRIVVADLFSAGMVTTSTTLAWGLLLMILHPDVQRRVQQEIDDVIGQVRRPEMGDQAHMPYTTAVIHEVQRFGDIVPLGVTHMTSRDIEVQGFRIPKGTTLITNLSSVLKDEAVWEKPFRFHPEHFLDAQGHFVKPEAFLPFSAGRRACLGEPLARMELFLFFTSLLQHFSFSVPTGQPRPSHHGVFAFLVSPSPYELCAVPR
% is scaled to controls: 0 for no effect and ±100 for the full control effect.

Row | Compound | activity, negative = inhibition | AC50
1 | CN(C)/C=N/c1ncc(C(=O)c2ccc3ccccc3c2)s1 | -19.7% (inactive) | 
2 | Cc1cccc(Nc2ccncc2S(=O)(=O)NC(=O)NC(C)C)c1 | 6.82% [at 25.6 µM] (inactive) | 
3 | Cc1cc(NC(=O)COC(=O)c2ccc(S(=O)(=O)N3CCCc4ccccc43)cc2)no1 | -20.2% (inactive) | 
4 | Cc1ccc(OCCOCCn2ccnc2)c(Br)c1 |  | 1 µM (active)
5 | Oc1c([C@H](Nc2ccccn2)c2ccccc2)ccc2cccnc12 |  | 0.316 µM (active)
6 | COc1cccc(Nc2ncc3nc(-c4cc(F)cc(F)c4)c(=O)n(CCC#N)c3n2)c1 | -5.95% (inactive) | 
7 | COc1ccc(C(=O)N/C(=C/c2cccs2)C(=O)NCCCn2ccnc2)cc1OC | -6.39% (inactive) | 
8 | O=C1COc2ccccc2CN1 | -0.0301% (inactive) | 
9 | COC(=O)C1=C(N)Oc2cc(C)n(CC3CCCO3)c(=O)c2C1c1ccccc1OC (configuration not stated) | 0.229% (inactive) | 
10 | CCN(Cc1cc(Cl)cc(C)c1O)Cc1c(O)ccc2ccccc12 |  | 1.26 µM (active)
11 | CN(C)c1ncc2nc(-c3cccs3)c(=O)n(Cc3cccs3)c2n1 | 2.06% (inactive) | 
12 | NNC(=O)CNc1cccc(Br)c1 | -9.21% [at 11.4 µM] (inactive) | 
13 | CC1(C)CC(NC(=O)c2ccc3c(c2)OCO3)CC(C)(C)N1 | -9.2% (inactive) | 
14 | COC(=O)CN1C(=O)S/C(=C/c2ccc(N3CCCCC3)o2)C1=O | -25.5% (inactive) | 
15 | Cc1ncc(N=Nc2ccccc2Cl)c(-c2ccccc2)n1 | -18.5% (inactive) | 
16 | CC(/C=C/c1ccco1)=N/NC(=O)c1ccccc1Cl | -12.5% (inactive) | 
17 | COc1cc(/C=C2\SC(=S)N(Nc3ccccc3)C2=O)cc(OC)c1OC | -10.3% (inactive) | 
18 | CCC(=O)NC(=S)Nc1ccc(NC(=O)COc2ccc(Cl)cc2Cl)cc1 | -6.84% (inactive) | 
19 | CO[C@@H]1/C=C\CC(=O)N[C@@H](C)C(=O)OC[C@@H](OC)[C@H](C)CCCC(=O)OC[C@H]1C | 17% [at 11.4 µM] (inactive) | 
20 | OC(CNCc1ccc(F)cc1)(c1ccc(F)cc1)c1ccc(F)cc1 |  | 0.794 µM (active)
21 | CCC/C=C(\CCC)C(NC(=O)c1ccc(C(F)(F)F)cc1)c1ccccc1 (configuration not stated) |  | 7.94 µM (active)
22 | CCC(=O)NC(=S)Nc1ccc(S(=O)(=O)NC(C)=O)cc1 | 21.6% (inactive) | 
23 | CC(C)COP(=O)(OCC(C)C)C(O)c1ccccc1F (configuration not stated) | -0.495% (inactive) | 
24 | COc1ccc2cc3cc(C(=O)Nc4ccc5c(c4)OCO5)oc3nc2c1 | -26.3% (inactive) | 
25 | Cc1ccc2ncc([N+](=O)[O-])n2c1 | 0.899% (inactive) | 
26 | Cc1ccc(Nc2nc(-c3sc(NC(=O)c4cccc(Cl)c4)nc3C)cs2)cc1 | -6.37% (inactive) | 

Row | Compound | activity, negative = inhibition | AC50
27 | COc1ccc(-n2c(=O)cnc3cnc(N(C)C)nc32)cc1 | 3.84% (inactive) | 
28 | COc1cccc(Cn2c(=O)c(-c3cccs3)nc3cnc(Nc4cccc(OC)c4)nc32)c1 | 9.04% (inactive) | 
29 | COC(=O)\C(C(C)=O)=C(/C=C/C=C/C=C/N(C)C)N(C)C | -21.3% (inactive) | 
30 | O=C(O)CCCCCCCC(=O)O | 2.09% (inactive) | 
31 | CC1=NN(c2ccccc2)C(=O)[C@@H]1N=Nc1ccc(S(N)(=O)=O)cc1 | 8.14% [at 11.4 µM] (inactive) | 
32 | COc1ccc2c(c1)c(CC(=O)N1CCOCC1)c(C)n2C(=O)c1ccc(Cl)cc1 | 0.728% (inactive) | 
33 | COC(=O)N1CCC2(CCN(C(=O)NC(C)C)CC2)CC1 | -13.5% (inactive) | 
34 | C=CCN=C1CC(C)(C)CC(=O)/C1=C(/O)CCC(=O)OC | -3.73% (inactive) | 
35 | COCCn1c(=O)c(C)nc2cnc(Oc3cccc(Cl)c3)nc21 | 5.44% (inactive) | 
36 | COc1ccc(O[C@H]2C=C[C@@H](c3ccccc3)O[C@@H]2CO/N=C(\C)CCN2CCc3nc(-c4ccccc4)c(-c4ccccc4)cc3C2)cc1 | -14.1% [at 11.4 µM] (inactive) | 
37 | CN(C)Cc1ccccc1-c1nc(NCc2cccs2)c2ccccc2n1 |  | 20 µM (active)
38 | COc1ccccc1CN1CC[C@@]2(CCCN(C(=O)c3c(C)noc3C)C2)C1 | 15.2% (inactive) | 
39 | Cc1csc(NC(=O)CNS(=O)(=O)c2cccs2)n1 | 1.06% (inactive) | 
40 | Cc1cc(SCC(=O)c2cccs2)nc2c(C)cccc12 | -6.27% (inactive) | 
41 | O=S1(=O)C=C(Oc2ccc3ccccc3c2)c2ccccc21 | -3.65% (inactive) | 
42 | CCOC(=O)c1cccc(C(=O)OCC)n1 | 16.1% (inactive) | 
43 | CCOC(=O)c1[nH]c2ccc(Cl)cc2c1-c1ccccc1 | 7.26% (inactive) | 
44 | O=C(O)[C@H](Cc1c[nH]c2ccccc12)N1C(=O)c2ccccc2C1=O | -2.59% [at 11.4 µM] (inactive) | 
45 | O=C(Nc1nccs1)C1Cc2ccccc2CN1S(=O)(=O)c1ccc(F)cc1 (configuration not stated) |  | 12.6 µM (active)
46 | COC(=O)c1cc(C(=O)c2cccc(Cl)c2Cl)cn1C | -19.6% (inactive) | 
47 | O=C(NC1CCCCC1)C(c1cccs1)N(C(=O)C(F)(F)F)c1ccccc1 (configuration not stated) |  | 10 µM (active)
48 | Nc1ccccc1S[C@@H](C[N+](=O)[O-])c1ccc2c(c1)OCO2 |  | 3.98 µM (active)
49 | Cc1noc(C)c1-c1nc(NC2CCNCC2)c2ccccc2n1 | -9.54% (inactive) | 
50 | Cc1ccccc1N1CCN(C(=O)c2ccccc2NC(=O)/C=C\C(=O)O)CC1 | 2.71% (inactive) | 
51 | O=C(O)CN(CCOCCOCCN(CC(=O)O)CC(=O)O)CC(=O)O | -4.91% (inactive) | 
52 | COC(=O)c1cc(C#N)c(NCc2ccc(Cl)cc2Cl)nc1C | 3.04% (inactive) | 
